Data published in PubChem BioAssay (NCI).
The panel holds about 83,000 compounds, 20% with a hit somewhere; the sample as a whole holds those more often.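 Compound tested at a single concentration for 48 hours in 96-well plates; a percent growth value below 10 was scored as active.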 A number with no mark means an inactive call. Activity calls are given as the source filed them.

test system: SF-539 CNS; test: NCI-60 one-dose screen, 48 h (100 = growth as untreated, 0 = no growth, -100 = all killed); conditions: 10 µM

Compared with Cc1c(O)cnc2nn(-c3ccccc3)c(=N)n12, C/C(=N\NC(=O)c1ccccc1N)c1ccccc1O is lower in growth: 99.6% for the first, 32.5% for the second.

Compared with CC[N+](C)(CC)CCO, CCOC(=O)C/C(C)=N\O is lower in growth: 108% for the first, 107% for the second.

Compared with COc1cc(CCN=Cc2ccccc2O)c([N+](=O)[O-])cc1OC, COc1cc(/C=C/C(=O)c2ccccc2)cc(OC)c1OC is lower in growth: 106% for the first, 80.8% for the second.

Compared with O=[N+]([O-])c1ccc(CO)cc1, Nc1ccc(N)c([N+](=O)[O-])c1 is lower in growth: 97.9% for the first, 94.9% for the second.

Going from O=C(Nc1ccccc1C(=O)NCC1CC1)c1cccs1 to CC(C)(C)n1nc(C2CC2)c(Br)c1NC(=O)c1ccccc1F, the growth falls from 101% to 100%.

First: COc1cc(CN)ccc1O
Second: COc1ccc(C(=O)C(Br)C(Br)C(=O)O)cc1 (stereo not given)
The growth of the first is lower: 94.9% for the first, 99.5% for the second.

Going from N#CC(=Nc1cccc(F)c1)C1=C(O)c2ccccc2C1=O to Nc1ccccc1SC(CC(=O)c1ccccc1)c1c(Cl)cccc1Cl (stereo not given), the growth rises from 95.6% to 101%.

Going from O=[N+]([O-])c1ccccc1S(=O)c1ccccc1[N+](=O)[O-] to O=C(Nc1ccccc1)OCCc1ccccc1, the growth falls from 113% to 99%.

Compared with CC(=O)OCC1CCCO1 (stereo not given), C=CCCCCCCCCCOC(C)=O is lower in growth: 114% for the first, 105% for the second.

First: CC(C(=O)O)(C1CCCCC1)C1(O)CCCCC1 (stereo not given)
Second: CC(CN1CCCCC1)NC(=O)c1scnc1-c1ccccc1 (stereo not given)
The growth of the first is lower: 103% for the first, 114% for the second.

Compared with O=C1OC(c2ccc(F)cc2)CC1CN1CCOCC1 (stereo not given), CCOC(=O)C1=C(Nc2ccc(Br)cc2)C(=O)N(CC)C1 is lower in growth: 96.9% for the first, 84.9% for the second.

Compared with OC1OC(COC(c2ccccc2)(c2ccccc2)c2ccccc2)C(O)C(O)C1O (stereo not given), NC(CSC(c1ccccc1)(c1ccccc1)c1ccccc1)C(=O)O (stereo not given) is lower in growth: 102% for the first, 10.3% for the second.

Compared with O=C(NCCNC(=O)c1ccc(Cl)cc1Cl)c1ccc(Cl)cc1Cl, O=C(NCc1ccco1)Nc1c(Cl)cc(Cl)cc1Cl is lower in growth: 96.5% for the first, 94.7% for the second.

Going from CC(C)(N)COS(=O)(=O)O to O=C(O)CCC(NC(=O)OCc1ccccc1)C(=O)O (stereo not given), the growth rises from 99.3% to 111%.

Compared with CN(C)c1ccc(C(c2ccc(O)cc2)c2ccc(N(C)C)cc2)cc1, CCCC[P+](c1ccccc1)(c1ccccc1)c1ccccc1 is lower in growth: 104% for the first, 64.5% for the second.

Going from S=C1NCc2cncnc2N1 to O=C(OCC(O)C1OC(c2ccccc2)OC(COC(=O)c2ccccc2)C1O)c1ccccc1 (stereo not given), the growth rises from 92.7% to 103%.

Work on O=C(O)CSCSCC(=O)O yielded a growth of 98.3%.

COc1ccc(/C(C#N)=C2C=C/C(=N/O)c3ccccc3\2)cc1 was tested, and the growth was -14.7% (active).
For Cc1ccccc1C1N=C2Oc3ccccc3C=C2C(=O)N1 (stereo not given), the growth was -5.32% (active).
